Assay results as given in PubChem BioAssay (Tox21).
Results filed as inconclusive are left out. Calls of active or inactive are those of the source. Unless noted, calls come from the whole dose curve.

Columns and labels:
[1] = qHTS assay to identify small molecule agonists of the vitamin D receptor (VDR) signaling pathway - cell viability counter screen (AID 743224; active = well fitted curve in the direction sought with a large enough effect in the repeat runs; an effect the other way counts as inactive or inconclusive; note: series mostly up to about 63 µM; % is set by controls: 0 for no effect and ±100 for the full control effect; nearly all actives have a fitted effect of over 50% in size)
Method in brief: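 Luminescence from CellTiter-Glo, read after 30 min at room temperature, reports viability of VDR-bla cells treated with compounds for 16 h at 37C in the wells used for the beta-lactamase FRET read.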

[2] = qHTS assay to identify small molecule agonists of the NFkB signaling pathway (AID 1159509; active = well fitted curve in the direction sought with a large enough effect in the signal ratio in the repeat runs, not every such curve was filed as active; the % refers to the signal ratio; note: series mostly up to about 61 µM; % is set by controls: 0 for no effect and ±100 for the full control effect)
Method in brief: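 After overnight attachment, reporter cells received test compounds, DMSO or positive controls and were incubated 5 hr at 37 C. FRET substrate was then added for 1.5 hr at room temperature before dual-emission fluorescence reading.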

[3] = qHTS assay to identify small molecule agonists of the NFkB signaling pathway - cell viability counter screen (AID 1159515); note: series mostly up to about 61 µM; % is set by controls: 0 for no effect and ±100 for the full control effect; nearly all actives have a fitted effect of over 55% in size
Method in brief: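 Luminescence from CellTiter-Glo (30 min, room temperature) gives viability, measured in the same wells as the beta-lactamase reporter read. Cells were NFkB-bla ME-180, 2,000 per well, treated 5 hr with compounds.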

[4] = qHTS assay to identify small molecule agonists of the endoplasmic reticulum stress response signaling pathway (AID 1159516; active = well fitted activation curve with a large enough effect in the signal ratio in the repeat runs, not every such curve was filed as active; the % refers to the signal ratio; note: % is set by controls: 0 for no effect and ±100 for the full control effect)
Method in brief: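 Read-out is beta-lactamase cleavage of a FRET substrate (405 nm excitation; 460 and 530 nm emissions) in ESRE-bla HeLa cells after a 5 hr compound exposure at 37 C. Substrate incubation ran 2 hr at room temperature.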

[5] = qHTS assay to identify small molecule agonists of the endoplasmic reticulum stress response signaling pathway - cell viability counter screen (AID 1159517);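 note: HeLa cells carrying an ER stress response element beta-lactamase reporter; series mostly up to about 61 µM; % is set by controls: 0 for no effect and ±100 for the full control effect; nearly all actives have a fitted effect of over 50% in size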
Method in brief: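 Luminescence readout: CellTiter-Glo, 30 min RT, same wells as the ESRE-bla reporter read. HeLa ESRE-bla, 1,500 cells/well, o/n 37 C; cpd 5 hr 37 C/5% CO2.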

[6] = qHTS assay to identify small molecule antagonists of the retinoid-related orphan receptor gamma (ROR-gamma) signaling pathway - cell viability counter screen (AID 1159520; active = well fitted curve in the direction sought with a large enough effect in the repeat runs; an effect the other way counts as inactive or inconclusive; note: % is set by controls: 0 for no effect and ±100 for the full control effect; nearly all actives have a fitted effect of over 50% in size)
Method in brief: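 Tet-on ROR gamma CHO cells (1,000/well) were plated 4 hr, given compounds in DMSO for 2 hr at 37 C, then induced with 1 uM final doxycycline for 16 hr. Viability was read as ATP by CellTiter-Glo luminescence after 30 min.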

[7] = molecular target: Nuclear receptor ROR-gamma (Homo sapiens) (UniProt P51449); test: qHTS assay to identify small molecule antagonists of the retinoid-related orphan receptor gamma (ROR-gamma) signaling pathway (AID 1159521; active = well fitted curve in the direction sought with a large enough effect in the repeat runs; an effect the other way counts as inactive or inconclusive;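 note: CHO cells with doxycycline inducible ROR-gamma driving an RORE luciferase reporter; top concentration of the series differs between compounds; % is set by controls: 0 for no effect and ±100 for the full control effect; nearly all actives have a fitted effect of over 50% in size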)
Method in brief: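 Tet-on ROR-gamma CHO cells with ROR response element-luciferase reporter; compounds added 2 hr before 1 uM doxycycline induction, then 16 hr at 37 C. Antagonism scored as decreased ONE-Glo luminescence.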

[8] = qHTS assay to identify small molecule agonists of the AP-1 signaling pathway - cell viability counter screen (AID 1159525); note: nearly all actives have a fitted effect of over 55% in size
Method in brief: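 ME-180 AP-1-bla, 2500 cells/well, Opti-MEM + 0.5% dialyzed FBS; overnight 37 °C; cpd 15-pt titration, 5 h 37 °C; CellTiter-Glo 30 min RT; luminescence read; normalised to TOAB and DMSO controls.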

[9] = qHTS assay to identify small molecule agonists of the AP-1 signaling pathway (AID 1159526); note: % is set by controls: 0 for no effect and ±100 for the full control effect
[10] = qHTS assay to identify small molecule antagonists of the vitamin D receptor (VDR) signaling pathway - cell viability counter screen (AID 743225; active = well fitted curve in the direction sought with a large enough effect in the repeat runs; an effect the other way counts as inactive or inconclusive)
Method in brief: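 VDR-UAS-bla HEK 293T cells were plated and incubated 4 h at 37C, then dosed with compound plus 3 nM (final) 1-alpha,25-dihydroxyvitamin D3 for 16 h. After the 2 h beta-lactamase read, viability in the same wells was read as CellTiter-Glo luminescence after 30 min at room temperature.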

CCCCCOC(=O)CCC
inactive: Potency [1] | outcome [2] | outcome [3] | outcome [4] | Potency [5] | outcome [6] | outcome [7] | outcome [8] | outcome [9]

CC(C)C(=O)OCCc1ccccc1
inactive: Potency [1] | outcome [2] | outcome [3] | outcome [4] | Potency [5] | outcome [6] | outcome [7] | outcome [8] | outcome [9]

NCCN1CCOCC1
inactive: Potency [1] | outcome [10] | outcome [2] | outcome [3] | outcome [4] | Potency [5] | outcome [6] | outcome [7] | outcome [8] | outcome [9]

N[C@@H](CCC(=O)N[C@@H](CS)C(=O)NCC(=O)O)C(=O)O
inactive: Potency [1] | outcome [2] | outcome [3] | outcome [4] | Potency [5] | activity, negative = cytotoxicity [6] 4.19% [at 19 µM] | activity change, negative = inhibition [7] -1.88% [at 19 µM] | viability change, negative = cytotoxic [8] 4.13% [at 15.8 µM] | activation [9] 1.13% [at 15.8 µM]

O=C(O)c1cc(Cl)cc([N+](=O)[O-])c1Cl
inactive: Potency [1] | outcome [2] | outcome [3] | outcome [4] | Potency [5] | outcome [6] | outcome [7] | outcome [8] | outcome [9]

CC(=O)Nc1cccc(C)c1
inactive: Potency [1] | outcome [2] | outcome [3] | outcome [4] | Potency [5] | outcome [6] | outcome [7] | outcome [8] | outcome [9]

CC(C)(C)c1cc(CCC(=O)NN)cc(C(C)(C)C)c1O
inactive: Potency [1] | outcome [2] | outcome [3] | outcome [4] | Potency [5] | outcome [6] | outcome [7] | outcome [8] | outcome [9]

CC(COC(C)(C)C)OCCCO (configuration not stated)
inactive: Potency [1] | outcome [2] | outcome [3] | outcome [4] | Potency [5] | outcome [6] | outcome [7] | outcome [8] | outcome [9]

NC(CO)C(=O)NNCc1ccc(O)c(O)c1O (configuration not stated)
inactive: Potency [1] | outcome [2] | outcome [3] | outcome [4] | Potency [5] | outcome [6] | outcome [7] | outcome [8] | outcome [9]

CC(C)CCCCOC(=O)c1ccccc1C(=O)OCCCCC(C)C
inactive: Potency [1] | outcome [10] | outcome [2] | outcome [3] | outcome [4] | Potency [5] | outcome [6] | outcome [7] | outcome [8] | outcome [9]

O=Cc1ccc(Cl)c(Cl)c1
inactive: Potency [1] | outcome [2] | outcome [3] | outcome [4] | Potency [5] | outcome [6] | outcome [7] | outcome [8] | outcome [9]

c1ccc2c(c1)ccc1c3ccccc3ccc21
inactive: Potency [1] | outcome [2] | outcome [3] | outcome [4] | Potency [5] | outcome [6] | outcome [7] | outcome [8] | outcome [9]

Nc1ccc(S(=O)(=O)Nc2ccc(Cl)nn2)cc1
inactive: Potency [1] | outcome [2] | outcome [3] | outcome [4] | Potency [5] | outcome [6] | outcome [7] | outcome [8] | outcome [9]

NNc1nnc(NN)c2ccccc12
inactive: Potency [1] | outcome [2] | outcome [3] | outcome [4] | Potency [5] | outcome [6] | outcome [7] | outcome [8] | outcome [9]

CC(=O)Nc1ccc(S(=O)(=O)Cl)cc1
inactive: Potency [1] | outcome [2] | outcome [3] | outcome [4] | Potency [5] | outcome [6] | outcome [7] | outcome [8] | outcome [9]

BrCc1cccc(Oc2ccccc2)c1
inactive: outcome [2] | outcome [3] | outcome [4] | Potency [5] | outcome [6] | outcome [7] | outcome [8] | outcome [9]

O=C(OCC1(COC(=O)c2cccnc2)CCCC(COC(=O)c2cccnc2)(COC(=O)c2cccnc2)C1O)c1cccnc1
inactive: Potency [1] | outcome [2] | outcome [3] | outcome [4] | Potency [5] | outcome [6] | outcome [7] | outcome [8] | outcome [9]

O=C(c1ccc(O)cc1)c1ccc(O)c(O)c1O
inactive: Potency [1] | outcome [2] | outcome [3] | outcome [4] | Potency [5] | outcome [6] | outcome [7] | outcome [8] | outcome [9]

C=C(C)C(=O)OCCN(CC)CC
inactive: Potency [1] | outcome [2] | outcome [3] | outcome [4] | Potency [5] | outcome [6] | outcome [7] | outcome [8] | outcome [9]

CCCCCCOC(=O)CC
inactive: Potency [1] | outcome [2] | outcome [3] | outcome [4] | Potency [5] | outcome [6] | outcome [7] | outcome [8] | outcome [9]

COc1cc(C(=S)N2CCOCC2)cc(OC)c1OC
inactive: Potency [1] | outcome [2] | outcome [3] | outcome [4] | Potency [5] | outcome [6] | outcome [7] | outcome [8] | outcome [9]

CN(CCOc1ccc(NS(C)(=O)=O)cc1)CCc1ccc(NS(C)(=O)=O)cc1
inactive: outcome [2] | outcome [3] | outcome [4] | Potency [5] | outcome [6] | outcome [7] | outcome [8] | outcome [9]

CC(=O)CCCCn1c(=O)c2c(ncn2C)n(C)c1=O
inactive: Potency [1] | outcome [2] | outcome [3] | outcome [4] | Potency [5] | outcome [6] | outcome [7] | outcome [8] | outcome [9]
